Our source for the outcome values is PubChem BioAssay (EPA / NIEHS).

SMILES strings stand for the structures. Active and inactive are the calls of the source. How the source made its calls: active means hit-call score of the fitted dose curve at least 0.9, where 1 is the maximum; inactive means score below 0.9.

Sequence of Nuclear factor NF-kappa-B p105 subunit (Homo sapiens) (P19838 whole entry, looked up): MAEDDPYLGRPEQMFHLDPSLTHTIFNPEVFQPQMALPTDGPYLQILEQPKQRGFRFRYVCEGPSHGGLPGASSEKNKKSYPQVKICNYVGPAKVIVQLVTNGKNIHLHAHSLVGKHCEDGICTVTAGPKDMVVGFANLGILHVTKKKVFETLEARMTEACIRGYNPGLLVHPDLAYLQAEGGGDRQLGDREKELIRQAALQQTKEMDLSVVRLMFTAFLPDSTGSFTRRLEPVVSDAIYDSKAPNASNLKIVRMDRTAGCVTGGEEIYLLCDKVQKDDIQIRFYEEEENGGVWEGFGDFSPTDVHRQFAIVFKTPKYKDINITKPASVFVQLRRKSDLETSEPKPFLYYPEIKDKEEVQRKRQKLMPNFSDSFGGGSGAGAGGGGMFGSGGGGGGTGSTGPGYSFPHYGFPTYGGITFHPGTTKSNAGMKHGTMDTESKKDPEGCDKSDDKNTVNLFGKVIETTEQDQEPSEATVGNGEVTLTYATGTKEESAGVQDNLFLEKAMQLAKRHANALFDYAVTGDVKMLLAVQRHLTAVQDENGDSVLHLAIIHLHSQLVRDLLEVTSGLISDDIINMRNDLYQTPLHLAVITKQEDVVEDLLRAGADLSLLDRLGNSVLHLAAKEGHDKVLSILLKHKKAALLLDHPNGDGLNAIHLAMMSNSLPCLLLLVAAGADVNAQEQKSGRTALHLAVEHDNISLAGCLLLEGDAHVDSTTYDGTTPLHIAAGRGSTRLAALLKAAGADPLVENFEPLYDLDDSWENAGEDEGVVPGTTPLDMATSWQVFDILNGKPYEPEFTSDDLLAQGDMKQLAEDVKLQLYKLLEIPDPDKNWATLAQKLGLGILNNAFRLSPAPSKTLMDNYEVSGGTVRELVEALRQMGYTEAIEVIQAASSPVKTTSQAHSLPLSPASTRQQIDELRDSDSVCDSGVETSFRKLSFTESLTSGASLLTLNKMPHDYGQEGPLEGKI

Read-out in the assay: Nuclear factor NF-kappa-B p105 subunit (Homo sapiens) (UniProt P19838)
Put plainly: LTEA_HepaRG_NFKB1: Life Technologies and Expression Analysis (LTEA) Assay for Nuclear Factor Kappa B Subunit 1 (NFKB1) using HepaRG (AID 2283521).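 Further: TaqMan qRT-PCR transcript normalised to ACTB GAPDH and POLR2A housekeeping genes.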 To be noted: mRNA level, 48 h; actives raise or lower the signal. The method, then:
LTEA_HepaRG is a cell based, multiplexed-readout assay that uses HepaRG, a human liver cell line, with measurements taken at 48 hours after chemical dosing on a 96-well plate.LTEA_HepaRG_NFKB1 is one of 102 assay component(s) measured in the LTEA HepaRG cell culture assay. It is a marker of Cell proliferation, survival, death.Data from the assay component LTEA_HepaRG_NFKB1 was analyzed into 1 endpoint. This assay endpoint, LTEA_HepaRG_NFKB1, was analyzed with bidirectional fitting relative to DMSO as the negative control and baseline of activity. Using a type of inducible reporter, measures of mRNA induction for gain or loss-of-signal activity can be used to understand regulation of transcription factor activity. To generalize the intended target to other relatable targets, this assay endpoint is annotated to the dna binding intended target family, where the subfamily is NF-kappa B.
A total of 1060 chemcials from the ToxCast library were tested in eight-point concentration-response experiments. Cell culture and cytotoxicity assays were conducted at Thermo Fisher Scientific's Custom Services facility (Madison, WI). A single lot of human HepaRG cells (Thermo Fisher Scientific, Frederick, MD) was used for the cell culture experiments. 96-well format collagen type I coated plates of human HepaRG cells were prepared using established methods. Briefly, cryopreserved HepaRG cells were thawed, plated at a density of approximately 100,000 cells/well in HepaRG Thaw, Plate, and General Purpose media (HPRG770, Thermo Fisher Scientific), and incubated for 48 hours. 0.5% DMSO was selected as vehicle control to balance the requisite need of DMSO in HepaRG cultures to maintain differentiation (for example, baseline metabolism, proportions of hepatocytes vs. cholangiocytes), while enabling further hepatic receptor pathway activation (for example, PXR and CAR) in response to chemical exposure. 48 hours after plating, the culture medium was replaced with HepaRG Serum-Free Incudtion Media. Cells were exposed to each test chemical in duplicate and maintained in CO2 incubators for another 48 hours. Chemical plates were thawed to room temperature and 200x concentrations of treatment groups were prepared. 8-point conentration-reponse curves were made with the highest exposure at 100 uM, followed by half-log dilutions, all in 0.5% DMSO. Each test plate contained variouse controls, induction positive controls (1mM phenobarbital), cytotoxicity positive controls ([…] aflatoxin B1), vehicle controls (0.5% DMSO), and total lysis controls (0.5% DMSO). Cell morphology images were taken using an Essen IncuCyte FLR automated microscope, with six 96-well plates imaged in about 24 minutes. Images were captured and exported and JPEG files. Spent culture media was transfered to black-well plates for the LDH assay, and remaining media was sorted at -80 C for later use. Cells were treated with RLT buffer and frozen until shipped for gene expression analysis. Total RNA was isolated from the cell suspension in 75 uL of Buffer RLT (Qiagen, Germantown, MD 20874) by Quintiles/Expression Analysis (Durham, NC) using a custom isolation procedure. Total RNA from each plate well was transferred to a preamplification plate. Fluidigm's 96.96 Dynamic ArrayTM (Fluidigm, Amsterdam, the Netherlands) technology was used for gene expression analyses by quantitative reverse transcription polymerase chain reaction (qRT-PCR, performed by Quintiles/Expression Analysis, Durham, NC)89. Standard TaqManTM Assays (Applied Biosystems/ThermoFisher Scientific, Foster City, CA) were used to assess the expression of 93 genes selected based on their selectivity and sensitivity to important hepatic receptors known to be modulated by environmental chemicals; importance in human hepatocyte functionality; and hepatotoxicity. […]
`CCOc1ccc(C(C)(C)COCc2cccc(Oc3ccccc3)c2)cc1`: the call was inactive.

As to `O=P1(N(CCCl)CCCl)NCCCO1` (centres undefined), the outcome was inactive.

Consider `CCOC(=O)c1ccccc1C(=O)OCC`, for which the call was inactive.

In the case of `CCNc1nc(Cl)nc(NC(C)(C)C)n1`, the call was inactive.

As for `O=P(Oc1ccccc1)(Oc1ccccc1)Oc1ccccc1`, the outcome was inactive.

For `CCCCN(CCCC)N=O`, the call was inactive.

As for `CCN(CC)c1ccccc1`, the molecule was classed as inactive.

On to `[N-]=[N+]=[N-]`, for which the molecule was called inactive.

On to `c1nc[nH]n1`, for which the result was inactive.

With `CCC1(c2ccccc2)C(=O)N=C(O)NC1=O` (centres undefined), the molecule was called inactive.

As for `Cc1ccc(N)cc1N`, the molecule was classed as inactive.

Regarding `O=[N+]([O-])c1ccc(Cl)c(Cl)c1`, the outcome was inactive.

For `CC(C)(C)OOC(C)(C)C`, the result was inactive.

For the molecule `CCCCCCCc1ccc(O)cc1`, the molecule was called inactive.

Consider `Cc1ccc([N+](=O)[O-])cc1C`, for which the call was inactive.

In the case of `CCOP(=S)(OCC)SCSCC`, the molecule was classed as inactive.

In the case of `ClC1=C(Cl)C2(Cl)C3C(Cl)C(Cl)CC3C1(Cl)C2(Cl)Cl` (centres undefined), the molecule was classed as inactive.

Regarding `O=[N+]([O-])c1ccccc1`, the outcome was inactive.

Take `CN(C)C(=O)Cl`: the call was inactive.

Take `CCOP(=S)(Oc1ccc([N+](=O)[O-])cc1)c1ccccc1` (centres undefined): the molecule was called inactive.

On to `CCCCN(CCCC)SN(C)C(=O)Oc1cccc2c1OC(C)(C)C2`, for which the molecule was classed as inactive.

Consider `CCC(C)(C)c1ccc(O)cc1`, for which the outcome was inactive.

Take `O=C(O)C1C(C(=O)O)C2(Cl)C(Cl)=C(Cl)C1(Cl)C2(Cl)Cl` (centres undefined): the molecule was called inactive.

`c1cc2c3c(cccc3c1)CC2`: the molecule was called inactive.

Consider `ClC(Cl)c1ccccc1`, for which the molecule was called inactive.

Regarding `c1ccc(OP(Oc2ccccc2)Oc2ccccc2)cc1`, the molecule was classed as inactive.

Regarding `COCCOCCO`, the result was inactive.

For `Cc1cccc(N)c1`, the result was inactive.

`Nc1cc2c3c(c1)C(c1ccccc1)=N[C@@H](NC(=O)c1cccnc1)C(=O)N3CC2`: the molecule was classed as inactive.
